Reference: paper PMC4336329 (PLoS ONE, 2015)
The campaign covered roughly 310,000 compounds. About 2,200 (0.71%) showed an effect of 50% or more. The effect is printed as a negative number. The entries come from a sample that favours strong results as a whole.

The compounds below were run against human ether-à-go-go-related gene (hERG) potassium channel (human, UniProt Q12809) (assay: primary screen, population patch clamp on CHO cells stably expressing hERG; higher = less effect of the substance).
human ether-à-go-go-related gene (hERG) potassium channel, sequence (Q12809 whole entry, looked up): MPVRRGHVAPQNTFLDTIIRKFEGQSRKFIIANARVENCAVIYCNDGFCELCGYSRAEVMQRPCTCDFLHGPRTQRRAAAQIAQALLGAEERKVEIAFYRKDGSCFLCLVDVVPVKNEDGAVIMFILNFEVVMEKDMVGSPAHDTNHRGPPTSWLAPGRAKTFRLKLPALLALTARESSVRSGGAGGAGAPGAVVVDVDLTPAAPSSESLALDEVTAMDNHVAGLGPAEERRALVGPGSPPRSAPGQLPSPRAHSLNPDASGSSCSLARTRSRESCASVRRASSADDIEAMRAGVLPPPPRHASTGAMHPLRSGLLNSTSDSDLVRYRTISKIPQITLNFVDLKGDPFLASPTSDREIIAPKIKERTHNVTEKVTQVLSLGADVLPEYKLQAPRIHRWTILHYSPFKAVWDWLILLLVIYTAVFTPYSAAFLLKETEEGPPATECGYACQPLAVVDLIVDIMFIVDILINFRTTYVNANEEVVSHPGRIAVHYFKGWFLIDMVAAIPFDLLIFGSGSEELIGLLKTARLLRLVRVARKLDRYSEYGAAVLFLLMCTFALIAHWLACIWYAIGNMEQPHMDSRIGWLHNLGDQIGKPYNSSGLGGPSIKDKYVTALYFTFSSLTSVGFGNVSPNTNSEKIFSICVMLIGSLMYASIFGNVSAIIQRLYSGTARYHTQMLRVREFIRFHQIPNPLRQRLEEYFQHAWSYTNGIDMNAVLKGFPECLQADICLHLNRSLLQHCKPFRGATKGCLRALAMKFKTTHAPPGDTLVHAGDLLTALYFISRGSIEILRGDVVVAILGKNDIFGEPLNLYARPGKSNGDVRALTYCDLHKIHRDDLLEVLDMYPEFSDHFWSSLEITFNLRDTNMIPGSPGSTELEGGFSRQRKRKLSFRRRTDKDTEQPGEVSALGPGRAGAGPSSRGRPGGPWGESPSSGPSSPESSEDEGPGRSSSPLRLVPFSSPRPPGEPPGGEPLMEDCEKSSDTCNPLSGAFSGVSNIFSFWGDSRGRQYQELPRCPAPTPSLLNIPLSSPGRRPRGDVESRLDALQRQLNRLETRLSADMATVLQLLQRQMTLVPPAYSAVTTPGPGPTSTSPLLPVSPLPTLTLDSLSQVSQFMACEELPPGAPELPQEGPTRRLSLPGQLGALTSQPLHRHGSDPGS

SMILES	hERG current change (%, negative = inhibition) at 1uM [%]
O=C(CCN1CCN(C/C=C/c2ccccc2)CC1)Nc1ccc(Cl)cc1	-74.1
COC(=O)c1nn(-c2cccc(C(F)(F)F)c2)ccc1=O	8.73
C/C=C(\C)C(=O)NCCN1C2=NC[C@H](C(C)C)N2C[C@H]1Cc1ccc(O)cc1	29.8
CCN(CC)CCn1c(=N)n(CC(O)COc2cccc(C)c2)c2ccccc21.Cl (stereo not drawn)	-22.1
CN1CC[C@@]2(C)c3cc(O)ccc3N(C)C2O1 (stereo partly drawn)	4.17
O=c1nc(-c2ccccc2)cc(C(F)(F)F)[nH]1	21.3
CCN1CCCC1CN(Cc1cc2ccc(C)cc2[nH]c1=O)C(=S)Nc1ccc(OC)cc1 (stereo not drawn)	21.4
CCC(C(=O)NN1C(=O)c2ccccc2C1=O)c1ccccc1 (stereo not drawn)	13.8
Fc1ccc(NC(=S)Nc2ccc(F)c(Cl)c2)cc1Cl	7.52
CCNC(=O)Nc1nc2ccccc2s1	8.72
Cc1csc(Sc2ccc(S(=O)(=O)N3CCCC3)cn2)n1	-2.28
COc1ccc(OCC(O)CN2CCN(Cc3ccc4c(c3)OCO4)CC2)cc1.Cl (stereo not drawn)	-9.87
COc1ccc2[nH]cc(C(O)CN3CCN(c4ccccc4F)CC3)c2c1 (stereo not drawn)	8.35
Cc1c(Cl)ccc(S(=O)(=O)NCCCn2ccnc2)c1Cl	12.2
CC(=O)Nc1ccc(CNc2ncnc3ccc(-c4c(C)noc4C)cc23)cc1	11.5
O=C(Nc1cccc(Cl)c1N1CCOCC1)c1ccc([N+](=O)[O-])o1	3.63
CC(C)(C)NCC(O)(c1ccc(Cl)cc1)c1ccc(Cl)cc1	13
O=C(/C=C/c1cccnc1)c1cc(F)ccc1O	8.59
Cc1ccc(/C=N/NC(=O)c2nnn(-c3nonc3N)c2CSc2ccccc2)cc1	11.4

SMILES	hERG current change (%, negative = inhibition) at 1uM [%]
COc1ccc(/C=C2\N=C3CCCCCN3C2=O)cc1OC	14.8
Brc1ccc(Oc2nnnn2-c2ccccc2)cc1	11
Cc1c(C)c2ccc(OC(C)C(=O)NC3CCN(Cc4ccccc4)CC3)cc2oc1=O (stereo not drawn)	-17.2
COC(=O)C(C)NC(=S)N1CC2C[C@@H](C1)Cn1c2cccc1=O (stereo partly drawn)	15.6
CCc1ccccc1NC(=O)CN1CCN(CC(=O)Nc2ccc(-c3ccccc3)cc2)CC1	-7.45
CN(c1ccc(O)cc1)c1nc(O)c(C2=c3ccccc3=NC2=O)s1	8.57
COCCCC1CCN(C(=O)C2CCC(=O)N(CC3CCCCC3)C2)CC1 (stereo not drawn)	2.85
COc1ccc(NC(=O)CSc2nnc(Cc3ccc(C)cc3)c(=O)n2N)cc1OC	4
COc1ccc(CC(=O)N2CCN(S(=O)(=O)c3cc(Cl)ccc3Cl)CC2)cc1	14
CCCN1CCN(CCCNC(=O)C2CCN(c3nnc(-n4c(C)ccc4C)s3)CC2)CC1	13.1
Cc1onc(-c2ccccc2Cl)c1C(=O)OCc1nnc(-c2ccccc2)o1	3.84
CCOC(=O)n1c(=O)n(Cc2ccccc2Cl)c2ccccc21	10.3
Cc1ccc(CNC(=O)c2cc3c(=O)n4ccccc4nc3n(CC3CCCO3)c2=N)cc1 (stereo not drawn)	-85.7
CC(C)C(=O)Nc1ccc2c(c1)nc(CCN1CCN(c3ccccn3)CC1)n2C	6.24
COc1cc(NC(=O)c2cc([N+](=O)[O-])ccc2NC(=O)CNC2CCCCC2C)cc(OC)c1 (stereo not drawn)	17.4
CC(C)(CN=C1NS(=O)(=O)c2ccccc21)CNC(=O)CN1C(=O)c2ccccc2C1=O	-1.01
O=C(NCc1ccon1)c1ccc(OC2CCN(CCc3ccccc3)CC2)cc1	-26
CCN1CCN(c2nc(-c3cccs3)nc3ccccc23)CC1	-66.2
Cc1oc(-c2ccc(Cl)cc2)nc1CN1CCCC(C(=O)N2CCN(C(=O)c3ccco3)CC2)C1 (stereo not drawn)	-75.1

SMILES	hERG current change (%, negative = inhibition) at 1uM [%]
C=CCn1c(SCC(=O)NC2CCCC2)nc2c([nH]c3ccccc32)c1=O	-16.9
O=C(Oc1ccc(C(=S)N2CCOCC2)cc1)c1ccccc1	28.6
Cc1nc(-c2cnn(-c3ccccc3)c2)c2cc(C)oc2n1	10.3
Cc1cccc(OCC(=O)Nc2ccc3c(c2)nc(CCN2CCN(c4ccccn4)CC2)n3C)c1	-67
Cc1cccc(CSc2ccc3nnc(-c4cccs4)n3n2)c1	5.73
C=CCn1c(SCC(=O)NCc2ccc3c(c2)OCO3)nnc1-c1cccnc1	8.01
CCOc1ccccc1NC(=S)N(CCCN1CCOCC1)Cc1cn(C)c2ccccc12	5.62
O=C(NCc1ccccc1)c1ccc(NC(=O)c2ccco2)cc1	5.4
Cc1ccccc1OCC(O)CN1CCN(CC(O)COc2ccccc2C)C(C)C1.O=C(O)C(=O)O (stereo not drawn)	-29
COc1ccc(C(=O)NCCc2ccccc2F)cc1OC1CCN(C(C)=O)CC1	12.5
CCOc1ccc2ncc(C(=O)c3ccc(OC)cc3)c(N3CCN(CC)CC3)c2c1	-66
CC(C)c1cc(C(=O)N2CCCC(N3CCN(c4ccccc4F)CC3)C2)nc(N)n1 (stereo not drawn)	10.1
Cn1cnnc1SCc1ccccc1Br	12.6
O=C(CCC(=O)N1CCOc2ccccc21)NCCCN1CCN(Cc2ccccc2)CC1	-41.9
COCCCn1c(=N)c(C(=O)NC2CCCCC2)cc2c(=O)n3ccccc3nc21	-81.6
COC(=O)c1cc(NC(=O)CSc2nnc(N)s2)ccc1Cl	13.6
COc1ccc(F)cc1C(=O)C1CCCN(Cc2c[nH]c3ccccc23)C1 (stereo not drawn)	-18.6
CC(=O)N1CCC2(CC1)CC(=O)c1cc(Cl)ccc1O2	-7.88
CCOc1ccc(-c2cc(C)[n+](CCc3ccc(OC)c(OC)c3)c(-c3ccc(OCC)cc3)c2)cc1.[O-][Cl+3]([O-])([O-])[O-]	-70.1
